PubChem BioAssay
Activity calls are given as the source filed them.

Key:
Albumin (Bos taurus) = Albumin (Bos taurus) (UniProt P02769); test: compounds binding labelled BSA control protein – biochemical, small-molecule microarray, Alexa647 label, 635/667 nm fluorescence, artefact control for SMM control protein annotation, profiling panel (AID 1118); settings: BSA-A647 binding, fluorescence 635 nm, higher = more signal;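 note: score merges 667 nm emission intensity and signal-to-noise per printed compound spot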
Albumin (Bos taurus), sequence (P02769 whole entry, looked up): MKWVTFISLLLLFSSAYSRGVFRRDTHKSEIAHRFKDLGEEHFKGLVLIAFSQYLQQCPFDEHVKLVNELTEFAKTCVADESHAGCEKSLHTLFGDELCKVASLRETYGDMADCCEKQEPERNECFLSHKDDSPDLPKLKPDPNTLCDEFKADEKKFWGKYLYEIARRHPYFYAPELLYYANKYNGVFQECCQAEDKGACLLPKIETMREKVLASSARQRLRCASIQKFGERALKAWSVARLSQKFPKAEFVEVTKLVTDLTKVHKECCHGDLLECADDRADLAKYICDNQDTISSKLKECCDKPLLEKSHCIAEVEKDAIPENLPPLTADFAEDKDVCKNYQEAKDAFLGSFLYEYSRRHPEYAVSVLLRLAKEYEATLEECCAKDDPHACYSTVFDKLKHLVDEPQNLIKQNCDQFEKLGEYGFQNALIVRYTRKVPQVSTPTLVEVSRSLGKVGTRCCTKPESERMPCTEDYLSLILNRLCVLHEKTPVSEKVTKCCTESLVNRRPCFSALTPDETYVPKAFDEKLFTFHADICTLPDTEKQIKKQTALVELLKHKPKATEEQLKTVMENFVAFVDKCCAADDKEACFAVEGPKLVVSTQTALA

[1] = probe aXIP binding to arrayed compounds – biochemical, NeuroSMM set, 635/667 nm fluorescence, primary screen (AID 1119); settings: small-molecule microarray, higher = more signal, called active from +8 up or from −8 down;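 note: probe is the protein aXip251-270 applied at 1 µg/mL to compound-printed slides; binding of probe to printed compounds measured as 667 nm fluorescence plus signal to noise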
[2] = probe aNOTCH3 binding on compound microarray – biochemical, small-molecule microarray, 635/667 nm fluorescence, primary screen (AID 1120); settings: higher = more signal;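 note: probe is a biotin-tagged antibody raised against NOTCH3 rather than NOTCH3 protein; score merges spot fluorescence near 667 nm with spot signal to noise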
[3] = probe aNOTCH2 binding on compound microarray – biochemical, small-molecule microarray, 635/667 nm fluorescence, primary screen (AID 1121); settings: higher = more signal;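 note: score merges feature fluorescence read at 667 nm with its signal to noise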
[4] = target: Carbonic anhydrase 2 (Homo sapiens) (UniProt P00918); test: compounds binding carbonic anhydrase 2 – biochemical, small-molecule microarray, Alexa647-labelled CAII, profiling panel (AID 1122); settings: CAII-A647 binding fluorescence, higher = more signal
[5] = COS7 lysate on small-molecule microarray, probe aHis, 635 nm (AID 1123); settings: COS7 cell lysate, fluorescence, higher = more signal;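 note: z-score combines 667nm fluorescence intensity with signal-to-noise per printed compound spot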
[6] = probe aLAP1 signal on lysate-treated microarray – cell lysate, small-molecule microarray, COS7 lysate, primary screen (AID 1124); settings: probe aLAP1, fluorescence, higher = more signal;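 note: lysate comes from COS7 cells expressing LAP1 and is applied at 0.3 µg/mL; score merges spot fluorescence near 667 nm with signal-to-noise over triplicate slides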
Sam68 (KHDRBS1) = test: compounds binding KHDRBS1 protein – biochemical, small-molecule microarray, 635 nm fluorescence, primary screen (AID 1125); settings: higher = more signal;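 note: score merges 667 nm channel intensity with signal to noise over triplicate slides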
[7] = test system: Chordin-like protein 2 (CHRDL2); test: compounds binding chordin-like 2 – biochemical, small-molecule microarray, 635 nm fluorescence, primary screen (AID 1126); settings: fluorescence 635 nm, higher = more signal;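 note: printed compound slides probed with Chrdl2 protein at 4 µg/mL for 1 h at 4 C; score merges 667 nm emission intensity with signal to noise over three replicate slides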
[8] = target: Concanavalin-A (Canavalia ensiformis) (UniProt P02866); test: compounds binding concanavalin A lectin – biochemical, small-molecule microarray, Alexa647 label, 635 nm, artefact control for SMM control protein annotation, primary screen (AID 1127); settings: ConA-A647 binding fluorescence, higher = more signal;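 note: z combines 667 nm emission intensity with signal-to-noise across three replicate slides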
Concanavalin-A (Canavalia ensiformis), sequence (P02866 whole entry, looked up): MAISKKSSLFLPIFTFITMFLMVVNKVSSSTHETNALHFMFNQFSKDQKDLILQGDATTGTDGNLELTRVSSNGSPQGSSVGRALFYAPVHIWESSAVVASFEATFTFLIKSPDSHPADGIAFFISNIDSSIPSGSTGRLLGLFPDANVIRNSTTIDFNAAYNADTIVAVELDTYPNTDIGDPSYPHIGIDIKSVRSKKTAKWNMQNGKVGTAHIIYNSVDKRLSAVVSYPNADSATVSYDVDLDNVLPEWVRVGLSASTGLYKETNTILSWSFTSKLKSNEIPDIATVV

[9] = compounds binding Alexa647 anti-His antibody – biochemical, small-molecule microarray, 635 nm fluorescence, artefact control for SMM control protein annotation, primary screen (AID 1128); settings: higher = more signal;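 note: score merges feature fluorescence with signal-to-noise for each printed compound spot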
[10] = test system: Human papillomavirus type 1a E7 protein (residues 1-88); test: HPV1a E7 small-molecule binders, primary screen, biochemical, small-molecule microarray, residues 1-88, 635 nm (AID 1129); settings: small-molecule microarray binding, fluorescence 635 nm; higher = more signal
[11] = target: Focal adhesion kinase 1 (Homo sapiens) (UniProt Q05397); test: PTK2 protein binding on printed compound slides – biochemical, small-molecule microarray, 635/667 nm fluorescence, BSA, DTT, primary screen (AID 1130); settings: 635 nm fluorescence, higher = more signal;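 note: composite of spot emission at 667 nm and signal to noise over triplicate slides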
Focal adhesion kinase 1 (Homo sapiens), sequence (Q05397 whole entry, looked up): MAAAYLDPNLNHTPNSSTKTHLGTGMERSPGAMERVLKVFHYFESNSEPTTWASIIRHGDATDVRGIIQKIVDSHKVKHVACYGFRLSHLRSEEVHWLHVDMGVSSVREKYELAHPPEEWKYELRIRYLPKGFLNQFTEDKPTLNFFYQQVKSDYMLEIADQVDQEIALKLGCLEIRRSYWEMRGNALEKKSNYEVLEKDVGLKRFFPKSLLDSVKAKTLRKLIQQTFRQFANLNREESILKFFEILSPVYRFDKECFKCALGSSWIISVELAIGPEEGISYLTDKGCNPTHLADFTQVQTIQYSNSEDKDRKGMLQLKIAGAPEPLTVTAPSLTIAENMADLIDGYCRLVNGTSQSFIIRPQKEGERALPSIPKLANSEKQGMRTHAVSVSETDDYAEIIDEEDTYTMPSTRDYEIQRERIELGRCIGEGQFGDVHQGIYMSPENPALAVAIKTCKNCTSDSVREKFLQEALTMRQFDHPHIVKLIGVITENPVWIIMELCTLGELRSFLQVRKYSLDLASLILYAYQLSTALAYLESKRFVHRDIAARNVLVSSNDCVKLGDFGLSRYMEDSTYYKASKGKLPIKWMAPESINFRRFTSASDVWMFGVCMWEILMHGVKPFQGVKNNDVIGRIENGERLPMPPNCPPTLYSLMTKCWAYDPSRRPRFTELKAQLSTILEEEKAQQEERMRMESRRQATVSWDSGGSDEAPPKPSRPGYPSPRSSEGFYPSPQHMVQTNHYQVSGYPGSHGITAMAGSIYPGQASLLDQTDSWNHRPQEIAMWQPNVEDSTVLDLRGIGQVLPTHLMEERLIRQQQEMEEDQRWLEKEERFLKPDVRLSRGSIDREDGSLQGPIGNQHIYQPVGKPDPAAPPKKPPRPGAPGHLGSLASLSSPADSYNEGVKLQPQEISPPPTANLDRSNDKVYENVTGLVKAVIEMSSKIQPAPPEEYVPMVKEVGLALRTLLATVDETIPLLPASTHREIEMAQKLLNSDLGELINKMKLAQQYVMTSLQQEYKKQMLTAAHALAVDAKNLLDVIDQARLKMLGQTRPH

[12] = test system: Fibrinogen (Alexa647-labelled); test: Alexa647-fibrinogen binding to printed small molecules – biochemical, small-molecule microarray, 635/667 nm fluorescence, artefact control for SMM control-protein annotation, profiling panel (AID 1131); settings: fibrinogen-A647 binding fluorescence, higher = more signal;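 note: z-score merges 667 nm fluorescence with per-spot signal-to-noise over triplicate slides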
[13] = target: Follistatin (Homo sapiens) (UniProt P19883); test: FST protein binding to printed compounds – biochemical, small-molecule microarray, 635/667 nm fluorescence, primary screen (AID 1132); settings: 635 nm fluorescence, higher = more signal
Follistatin (Homo sapiens), sequence (P19883 whole entry, looked up): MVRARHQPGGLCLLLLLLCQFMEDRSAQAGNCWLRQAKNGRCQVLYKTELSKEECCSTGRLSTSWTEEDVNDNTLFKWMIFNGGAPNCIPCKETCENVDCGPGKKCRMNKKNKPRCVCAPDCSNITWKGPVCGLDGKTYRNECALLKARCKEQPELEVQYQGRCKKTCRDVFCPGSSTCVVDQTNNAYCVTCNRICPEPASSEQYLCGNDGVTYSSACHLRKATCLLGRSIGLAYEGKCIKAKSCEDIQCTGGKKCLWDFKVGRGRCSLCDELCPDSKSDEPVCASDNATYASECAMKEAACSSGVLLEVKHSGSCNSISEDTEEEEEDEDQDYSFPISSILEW

[14] = target: Fibroblast growth factor 2 (Homo sapiens) (UniProt P09038); test: basic fibroblast growth factor binding to printed compounds – biochemical, small-molecule microarray, 635/667 nm fluorescence, primary screen (AID 1133); settings: FGF2, fluorescence 635/667, higher = more signal
Fibroblast growth factor 2 (Homo sapiens), sequence (P09038 whole entry, looked up): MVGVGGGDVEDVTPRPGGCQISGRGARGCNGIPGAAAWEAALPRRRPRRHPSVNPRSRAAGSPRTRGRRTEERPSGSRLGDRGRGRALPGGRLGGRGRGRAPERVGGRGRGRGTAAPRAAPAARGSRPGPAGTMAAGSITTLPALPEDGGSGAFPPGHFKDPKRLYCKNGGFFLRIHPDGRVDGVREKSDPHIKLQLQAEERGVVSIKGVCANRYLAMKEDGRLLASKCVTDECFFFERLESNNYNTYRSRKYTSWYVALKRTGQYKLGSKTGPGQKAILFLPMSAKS

[15] = JC-1 mitochondrial potential readout, lung cancer cells – cell-based, A549, JC-1 fluorescence, basal, 24 h, 100 nL, profiling panel (AID 1138); settings: higher = more signal;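 note: A549 lung adenocarcinoma cells under basal conditions with no added stimulus; test concentration not given here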
Lefty1 = Lefty1 protein binding to printed compounds – biochemical, small-molecule microarray, 635/667 nm fluorescence, primary screen (AID 1139); settings: fluorescence 635/667, higher = more signal
[16] = test system: wheat germ agglutinin (Triticum aestivum), Alexa647-labelled; test: Alexa647-WGA lectin binding to printed small molecules – biochemical, small-molecule microarray, 635/667 nm fluorescence, artefact control for SMM control-protein annotation, profiling panel (AID 1140); settings: WGA-A647 binding, 635 nm fluorescence, higher = more signal;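 note: score merges 667 nm feature emission with signal to noise over triplicate slides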
[17] = target: Luciferin 4-monooxygenase (Photinus pyralis) (UniProt P08659); test: inhibition of purified Photinus pyralis luciferase – biochemical, luminescence, purified enzyme, 2006 set, primary screen (AID 1141); settings: purified firefly luciferase, SteadyGlo luminescence, 30 min; higher = more signal, called active from +8 up or from −8 down;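 note: cell-free assay with purified firefly luciferase at 100 ng per well in PBS; test concentration not given here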
Luciferin 4-monooxygenase (Photinus pyralis), sequence (P08659 whole entry, looked up): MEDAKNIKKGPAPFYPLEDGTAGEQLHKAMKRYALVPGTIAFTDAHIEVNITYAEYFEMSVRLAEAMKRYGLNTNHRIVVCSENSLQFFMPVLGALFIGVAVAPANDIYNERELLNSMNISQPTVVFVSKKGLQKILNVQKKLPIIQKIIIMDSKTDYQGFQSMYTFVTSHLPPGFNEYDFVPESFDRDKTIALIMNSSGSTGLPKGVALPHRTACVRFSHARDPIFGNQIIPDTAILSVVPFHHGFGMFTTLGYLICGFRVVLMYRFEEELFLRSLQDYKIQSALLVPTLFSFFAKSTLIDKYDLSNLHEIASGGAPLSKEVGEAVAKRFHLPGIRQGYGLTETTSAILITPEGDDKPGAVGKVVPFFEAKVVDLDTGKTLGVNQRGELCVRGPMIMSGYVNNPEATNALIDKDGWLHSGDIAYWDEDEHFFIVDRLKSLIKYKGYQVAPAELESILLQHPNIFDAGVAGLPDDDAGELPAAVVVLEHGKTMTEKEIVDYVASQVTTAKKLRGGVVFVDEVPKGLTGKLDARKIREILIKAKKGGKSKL

SMILES | composite z-score (Albumin (Bos taurus)) | composite Z-score [1] | composite z-score [2] | composite z-score [3] | composite z-score [4] | composite z-score [5] | composite z-score [6] | composite z-score (Sam68 (KHDRBS1)) | composite z-score [7] | composite z-score [8] | composite z-score [9] | composite z-score [10] | composite z-score [11] | composite z-score [12] | composite z-score [13] | composite z-score [14] | z-score [15] | composite z-score (Lefty1) | composite z-score [16] | z-score [17]
O=C1[C@H]2C=C(I)[C@H](C[C@@H]2OCCCCO)[C@@]12CO2 | -1.17 | 0.32 (inactive) | -0.0057 | -0.061 | 0.758 | 0.141 | 0.489 | 0.579 | -0.11 | -0.0969 | -0.276 | 0.0789 | 0.465 | -0.327 | 0.167 | -0.0868 | -0.106 | 0.115 | -0.428 | 0.291 (inactive)
C=CCOC(=O)[C@H]1[C@@H]2C(=O)O[C@@H](c3ccccc3)[C@@H](c3ccccc3)N2[C@@H](c2ccc(OCCOC(=O)[C@@H]3C[C@@H]4C(=O)N5CCC[C@H]5C(=O)N4[C@@H]3c3cccc(OCCO)c3)cc2)[C@]12C(=O)Nc1ccc(I)cc12 | -0.656 | 0.686 (inactive) | 1.12 | 0.117 | 0.269 | 1.15 | 0.322 | 1.29 | 1.18 | 1.14 | 1.55 | 1.2 | 0.402 | 0.726 | 1.45 | 1.4 | -0.838 | 1.38 | 0.458 | -1.12 (inactive)
O=C1OCCC=C[C@H]2OC34C=CCN(CCN5CCOCC5)C(=O)[C@H]3N(CCCCCO)C(=O)[C@@H]4C12 (stereo not given in full) | 0.953 | -0.88 (inactive) | -0.152 | -0.203 | 0.848 | 2.4 | 1.48 | 0.913 | 0.355 | 0.935 | -0.166 | 0.56 | 0.398 | 0.709 | -0.211 | -0.363 | 0.791 | -0.301 | 0.615 | -0.956 (inactive)
C=CCNC(=O)[C@H]1[C@@H]2C(=O)O[C@@H](c3ccccc3)[C@@H](c3ccccc3)N2[C@@H](c2ccc(O)cc2)[C@]12C(=O)Nc1ccc(C#CCCO)cc12 | 0.138 | -0.157 (inactive) | -0.112 | -0.198 | 0.656 | -0.0099 | 0.75 | -0.319 | -0.559 | -0.065 | -0.0591 | -0.338 | 0.459 | -0.297 | 0.265 | -0.869 | 0.0152 | 0.358 | -0.48 | 0.361 (inactive)
COCCOC(=O)N1C(=O)[C@@]2(c3cc(C#CC4(O)CCCCCC4)ccc31)[C@H](C(=O)Nc1nc3ccccc3s1)[C@H]1C(=O)O[C@H](c3ccccc3)[C@H](c3ccccc3)N1[C@@H]2c1ccc(OCCO)cc1 | 0.345 | -0.245 (inactive) | 0.246 | -0.0009 | 0.503 | 0.541 | 0.324 | 1.3 | 0.637 | 1.1 | 0.553 | 1.16 | -0.0405 | 0.801 | 1.12 | 1.58 | -2.51 | 1.22 | 0.924 | -3.29 (inactive)
CO[C@H]1O[C@H](CO)[C@@H](OC(=O)Nc2ccc(Oc3ccccc3)cc2)[C@H](OC(=O)Nc2ccc3c(c2)OCO3)[C@@H]1OC(=O)Nc1ccc2c(c1)OCO2 | 0.277 | 1.29 (inactive) | 0.327 | 0.0248 | 0.333 | 2.02 | 0.869 | 1.3 | 0.335 | 1.18 | 1.83 | 1.24 | 0.653 | 0.85 | 1.28 | 1.2 | -0.216 | 0.423 | 0.779 | -5.16 (inactive)
COc1cc2c(cc1O)C=[N+](Cc1cc3c(cc1Br)OCO3)CC2 | -0.71 | -0.402 (inactive) | -0.185 | -0.126 | 0.844 | 0.0478 | 0.27 | -0.54 | -0.139 | -1.27 | -0.954 | -1.07 | -0.626 | -2.07 | -0.174 | -0.659 | -0.784 | -0.553 | 0.248 | 0.807 (inactive)
COc1ccc(-c2cc3c(c(Cc4ccccc4)n2)[Si](C(C)C)(C(C)C)OC3)cn1 | -0.832 | 0.168 (inactive) | 0.0596 | -0.155 | -0.272 | -0.0385 | -0.124 | -0.0817 | 0.21 | -0.739 | -0.356 | -0.875 | -0.0985 | -0.827 | -0.108 | -0.328 | -0.687 | -0.0455 | -0.351 | 0.892 (inactive)
CO[C@H]1O[C@H](CO)[C@@H](OC(=O)Nc2cccc(F)c2)[C@H](OC(=O)Nc2ccccc2)[C@H]1OC(=O)Nc1ccccc1 | -0.225 | 0.0063 (inactive) | 0.146 | -0.0664 | 0.65 | 1.24 | 0.168 | 1.29 | 0.323 | 0.899 | 2.02 | 1.29 | 0.656 | 0.993 | 1.35 | 1.12 | -1.18 | 1.3 | 0.662 | 0.124 (inactive)
CC(C)[Si](C#CCCCC#N)(Oc1ccccc1Br)C(C)C | 0.435 | 0.147 (inactive) | -0.0377 | -0.092 | 0.508 | 0.51 | 0.0245 | 0.993 | 0.299 | 0.912 | 0.259 | 0.725 | 0.3 | 0.709 | 0.269 | 0.223 | -0.0477 | 0.55 | 0.327 | -0.277 (inactive)
C=C(CCCC)/C(=C/C[C@H](OC(C)=O)c1ccc(OCCO)cc1)c1cnc2ccccc2c1 | 0.466 | 0.0474 (inactive) | 0.116 | -0.108 | 0.471 | 1.2 | 0.117 | 1.31 | 1.05 | 0.817 | 0.91 | 0.78 | -0.115 | 0.387 | 0.735 | 0.623 | 0.649 | 1.15 | 0.869 | -0.126 (inactive)
CCCCCCCCCCC(O)C1C=CC2C(=O)NC(=O)C2N1Nc1ccc(Cl)cc1Cl (stereo not given) | 0.145 | -0.383 (inactive) | -0.0288 | -0.077 | 0.442 | 1.66 | 0.192 | -0.0789 | 0.0425 | 0.248 | 0.997 | 0.186 | 0.459 | 0.331 | -0.184 | -0.942 | -0.863 | -1.14 | 0.117 | -0.836 (inactive)
NC(=O)[C@@]1(Cc2ccccc2)N=C(c2ccc(OCCCO)cc2)O[C@H]1c1ccccc1 | 0.852 | 0.546 (inactive) | 0.0276 | 0.0247 | 0.721 | 3.05 | 0.593 | 0.572 | -0.643 | 0.737 | 3.01 | 0.614 | 0.0867 | 0.648 | 0.62 | 0.686 | 0.184 | -0.846 | 1.3 | -1 (inactive)
CCN(CC)c1ccc(N2CC=CC34O[C@@H]5/C=C\CCC(C)OC(=O)C5[C@H]3C(=O)N(CCCCCO)[C@@H]4C2=O)cc1 (stereo not given in full) | -0.295 | -0.4 (inactive) | -0.222 | -0.19 | 0.905 | -1.05 | -0.472 | -2.57 | -1.16 | -2.12 | -0.117 | -0.886 | -0.336 | -0.899 | -0.614 | -0.48 | 0.105 | -0.978 | 0.208 | -0.659 (inactive)
COc1ccc(NN2C(C(O)c3ccc(N(C)C)cc3)C=CC3C(=O)N(C4CCCCC4)C(=O)C32)cc1 (stereo not given) | 0.906 | -0.247 (inactive) | 0.391 | 0.0992 | 0.689 | 2.13 | 0.414 | 1.31 | 0.212 | 1.16 | 1.64 | 1.22 | 0.465 | 0.941 | 0.731 | -0.24 | -0.165 | 0.27 | 0.667 | 0.557 (inactive)
O=C1C2C=CC(C(O)c3ccc(F)cc3)N(Nc3ccc([N+](=O)[O-])cc3)C2C(=O)N1c1ccccc1 (stereo not given) | 0.877 | 0.227 (inactive) | 0.0749 | -0.0852 | 0.795 | 2.76 | 0.569 | 1.31 | 0.0095 | 1.15 | 1.76 | 0.705 | 0.789 | 1.02 | 0.282 | -0.0449 | -0.433 | 0.16 | 1.09 | 1.43 (inactive)
